# Of roughly 7,900 targets only a part is listed; those with a hit were picked by preference. About 0.6% of all pairs of compound and target were hits. Values without a mark were called inactive.
# Assays:
# Assay in all cases: log2 fold change, soluble protein after heating vs DMSO (PISA); higher = thermal stabilisation; K562 cells, 10 uM, 30 min; active = over 0.2 and 3.5 SD of the protein, either way, in both replicates (recomputed)
# [1] = compound: COC1=CC=C(C=C1)CN2C=CC3=C2C=C(C=C3)C(=O)NO
# Procedure, shortened: (§1)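 Thermal stability values are relative to control samples and come from duplicates. They are expressed as log2 fold changes. For measurement, K562 cells (2×10^6 cells/mL) received 10 μM compound for 30 min, and aliquots were heated for 3 min over 48°C-58°C, pooled, and extracted at 4°C in PBS with 0.5% NP-40. Soluble protein, the supernatant after 21,000xg for 90 min, was quantified by TMTpro 16plex LC-MS/MS with equalised channel sums.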
# [2] = compound: CON(C)C(=O)N1N=C(c2cc(F)ccc2F)S[C@@]1(CCCN)c1ccccc1 [filanesib]
# Procedure, shortened: as §1
# [3] = compound: CO[C@H]1C[C@@H]2CC[C@@H](C)[C@@](O)(O2)C(=O)C(=O)N2CCCC[C@H]2C(=O)O[C@H]([C@H](C)C[C@@H]2CC[C@H](n3cnnn3)[C@H](OC)C2)CC(=O)[C@H](C)/C=C(\C)[C@@H](O)[C@@H](OC)C(=O)[C@H](C)C[C@H](C)/C=C/C=C/C=C/1C [zotarolimus]
# Procedure, shortened: as §1
# [4] = compound: COc1cc(C(=O)O)ccc1NC(=O)[C@@H]1N[C@@H](CC(C)(C)C)[C@](C#N)(c2ccc(Cl)cc2F)[C@H]1c1cccc(Cl)c1F [idasanutlin]
# Procedure, shortened: as §1
# [5] = compound: COc1cc(Nc2ncc3c(n2)-c2ccc(Cl)cc2C(c2c(F)cccc2OC)=NC3)ccc1C(=O)O [alisertib]
# Procedure, shortened: as §1
# [6] = compound: COc1cc2nc(-c3cc(F)ccc3O)nc(N[C@@H]3CNC[C@H]3C(C)(C)O)c2cc1OC
# Procedure, shortened: as §1
# [7] = compound: COc1cc2ncnc(Nc3ccc(F)c(Cl)c3)c2cc1OCCCN1CCOCC1 [gefitinib]
# Procedure, shortened: as §1
# [8] = compound: COc1cccc2cc(-c3nc([C@H]4CC[C@H](C(=O)O)CC4)n4ncnc(N)c34)[nH]c12
# Procedure, shortened: as §1
# [9] = compound: CS(=O)(=O)CCNCc1ccc(-c2ccc3ncnc(Nc4ccc(OCc5cccc(F)c5)c(Cl)c4)c3c2)o1 [lapatinib]
# Procedure, shortened: as §1
# [10] = compound: CS(=O)(=O)N1CCN(Cc2cc3nc(-c4cccc5[nH]ncc45)nc(N4CCOCC4)c3s2)CC1 [pictilisib]
# Procedure, shortened: as §1
# UniProt Q58WW2, sequence (Q58WW2 whole entry, looked up): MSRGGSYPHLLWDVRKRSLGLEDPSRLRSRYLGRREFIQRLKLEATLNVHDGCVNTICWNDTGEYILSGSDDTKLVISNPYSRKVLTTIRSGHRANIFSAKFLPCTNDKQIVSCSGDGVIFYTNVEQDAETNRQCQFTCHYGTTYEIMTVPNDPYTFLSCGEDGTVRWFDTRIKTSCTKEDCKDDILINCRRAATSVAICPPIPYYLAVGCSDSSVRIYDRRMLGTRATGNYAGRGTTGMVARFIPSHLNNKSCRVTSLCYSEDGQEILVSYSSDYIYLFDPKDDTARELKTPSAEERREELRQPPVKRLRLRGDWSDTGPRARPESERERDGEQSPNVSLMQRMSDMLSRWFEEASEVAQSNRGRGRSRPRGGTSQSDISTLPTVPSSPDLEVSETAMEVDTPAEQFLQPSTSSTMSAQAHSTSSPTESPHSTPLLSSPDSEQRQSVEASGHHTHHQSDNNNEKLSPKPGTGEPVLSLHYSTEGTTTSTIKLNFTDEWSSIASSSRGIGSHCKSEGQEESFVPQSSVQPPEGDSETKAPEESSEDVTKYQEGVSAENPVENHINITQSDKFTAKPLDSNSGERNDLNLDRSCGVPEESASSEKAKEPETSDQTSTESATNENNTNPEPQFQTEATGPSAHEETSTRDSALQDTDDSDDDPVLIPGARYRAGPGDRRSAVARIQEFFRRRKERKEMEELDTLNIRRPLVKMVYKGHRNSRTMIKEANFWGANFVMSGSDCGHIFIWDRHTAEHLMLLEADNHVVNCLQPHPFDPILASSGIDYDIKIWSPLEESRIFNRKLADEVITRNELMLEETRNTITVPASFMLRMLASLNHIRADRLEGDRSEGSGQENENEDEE
# UniProt Q8N5C7, sequence (Q8N5C7 whole entry, looked up): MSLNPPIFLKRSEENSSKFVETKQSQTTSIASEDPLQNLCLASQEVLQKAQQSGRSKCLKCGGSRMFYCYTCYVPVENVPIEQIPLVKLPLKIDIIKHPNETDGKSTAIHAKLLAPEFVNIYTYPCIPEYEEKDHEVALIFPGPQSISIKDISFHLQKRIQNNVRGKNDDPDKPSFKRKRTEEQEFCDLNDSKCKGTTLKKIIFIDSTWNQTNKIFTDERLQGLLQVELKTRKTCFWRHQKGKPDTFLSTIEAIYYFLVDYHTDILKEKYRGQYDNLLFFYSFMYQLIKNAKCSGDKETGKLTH
# UniProt Q9GZT9, sequence (Q9GZT9 whole entry, looked up): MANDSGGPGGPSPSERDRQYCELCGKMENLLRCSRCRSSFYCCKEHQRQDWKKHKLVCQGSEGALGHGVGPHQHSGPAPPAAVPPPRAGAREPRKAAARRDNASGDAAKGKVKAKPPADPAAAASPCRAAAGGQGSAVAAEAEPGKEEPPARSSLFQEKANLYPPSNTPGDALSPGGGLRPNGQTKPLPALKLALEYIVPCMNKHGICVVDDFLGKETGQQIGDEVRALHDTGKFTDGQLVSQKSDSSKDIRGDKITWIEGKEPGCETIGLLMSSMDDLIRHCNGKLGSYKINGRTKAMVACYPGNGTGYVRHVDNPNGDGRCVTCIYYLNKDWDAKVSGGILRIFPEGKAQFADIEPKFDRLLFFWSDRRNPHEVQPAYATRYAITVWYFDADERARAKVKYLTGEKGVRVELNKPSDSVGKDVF
# UniProt Q7L014, sequence (Q7L014 whole entry, looked up): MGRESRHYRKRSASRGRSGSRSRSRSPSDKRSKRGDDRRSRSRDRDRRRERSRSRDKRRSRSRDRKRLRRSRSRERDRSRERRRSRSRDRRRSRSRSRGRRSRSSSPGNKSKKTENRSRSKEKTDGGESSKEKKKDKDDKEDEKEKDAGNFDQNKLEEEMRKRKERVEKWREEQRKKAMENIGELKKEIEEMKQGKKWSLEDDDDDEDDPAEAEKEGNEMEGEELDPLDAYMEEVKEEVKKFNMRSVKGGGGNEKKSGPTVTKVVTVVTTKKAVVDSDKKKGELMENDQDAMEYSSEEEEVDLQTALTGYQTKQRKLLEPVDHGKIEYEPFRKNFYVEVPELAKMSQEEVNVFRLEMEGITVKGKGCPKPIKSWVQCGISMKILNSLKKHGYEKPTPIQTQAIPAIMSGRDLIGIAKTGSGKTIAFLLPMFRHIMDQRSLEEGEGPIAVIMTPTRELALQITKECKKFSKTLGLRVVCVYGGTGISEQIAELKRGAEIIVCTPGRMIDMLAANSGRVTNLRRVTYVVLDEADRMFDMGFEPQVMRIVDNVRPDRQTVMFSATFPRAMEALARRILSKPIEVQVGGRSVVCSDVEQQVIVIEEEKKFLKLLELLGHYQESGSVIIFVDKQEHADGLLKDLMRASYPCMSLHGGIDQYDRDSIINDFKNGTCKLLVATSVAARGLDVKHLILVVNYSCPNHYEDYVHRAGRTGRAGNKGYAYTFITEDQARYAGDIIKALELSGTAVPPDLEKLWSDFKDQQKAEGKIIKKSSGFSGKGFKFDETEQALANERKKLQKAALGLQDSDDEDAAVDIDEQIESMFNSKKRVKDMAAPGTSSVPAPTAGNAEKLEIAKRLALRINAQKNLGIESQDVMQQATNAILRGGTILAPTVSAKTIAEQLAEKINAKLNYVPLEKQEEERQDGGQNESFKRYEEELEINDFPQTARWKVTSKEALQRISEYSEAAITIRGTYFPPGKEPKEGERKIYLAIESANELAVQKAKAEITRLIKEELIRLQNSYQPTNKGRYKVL
# UniProt P49366, sequence (P49366 whole entry, looked up): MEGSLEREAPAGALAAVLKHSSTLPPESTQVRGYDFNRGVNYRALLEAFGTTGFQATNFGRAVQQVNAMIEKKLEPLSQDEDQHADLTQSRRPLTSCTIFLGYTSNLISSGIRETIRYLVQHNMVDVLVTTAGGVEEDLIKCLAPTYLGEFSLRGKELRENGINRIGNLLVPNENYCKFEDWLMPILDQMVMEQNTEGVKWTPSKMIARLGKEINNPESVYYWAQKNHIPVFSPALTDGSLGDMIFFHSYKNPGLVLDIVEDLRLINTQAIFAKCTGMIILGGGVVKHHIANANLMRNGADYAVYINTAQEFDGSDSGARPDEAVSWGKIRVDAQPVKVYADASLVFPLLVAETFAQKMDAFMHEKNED
# UniProt Q96EV8, sequence (Q96EV8 whole entry, looked up): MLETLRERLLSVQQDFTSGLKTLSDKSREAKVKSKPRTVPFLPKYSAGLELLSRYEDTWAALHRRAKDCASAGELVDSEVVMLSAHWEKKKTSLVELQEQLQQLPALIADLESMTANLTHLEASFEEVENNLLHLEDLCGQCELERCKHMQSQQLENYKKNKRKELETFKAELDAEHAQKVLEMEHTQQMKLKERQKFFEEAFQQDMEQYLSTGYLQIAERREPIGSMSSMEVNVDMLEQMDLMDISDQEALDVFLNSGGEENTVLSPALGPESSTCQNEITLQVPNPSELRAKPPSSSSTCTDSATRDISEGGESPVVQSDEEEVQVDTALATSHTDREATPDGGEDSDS
# UniProt Q96DA6, sequence (Q96DA6 whole entry, looked up): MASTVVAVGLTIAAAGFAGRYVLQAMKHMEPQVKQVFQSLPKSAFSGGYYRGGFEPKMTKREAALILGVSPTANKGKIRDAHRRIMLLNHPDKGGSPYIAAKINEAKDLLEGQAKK
# UniProt Q9UPT5, sequence (Q9UPT5 whole entry, looked up): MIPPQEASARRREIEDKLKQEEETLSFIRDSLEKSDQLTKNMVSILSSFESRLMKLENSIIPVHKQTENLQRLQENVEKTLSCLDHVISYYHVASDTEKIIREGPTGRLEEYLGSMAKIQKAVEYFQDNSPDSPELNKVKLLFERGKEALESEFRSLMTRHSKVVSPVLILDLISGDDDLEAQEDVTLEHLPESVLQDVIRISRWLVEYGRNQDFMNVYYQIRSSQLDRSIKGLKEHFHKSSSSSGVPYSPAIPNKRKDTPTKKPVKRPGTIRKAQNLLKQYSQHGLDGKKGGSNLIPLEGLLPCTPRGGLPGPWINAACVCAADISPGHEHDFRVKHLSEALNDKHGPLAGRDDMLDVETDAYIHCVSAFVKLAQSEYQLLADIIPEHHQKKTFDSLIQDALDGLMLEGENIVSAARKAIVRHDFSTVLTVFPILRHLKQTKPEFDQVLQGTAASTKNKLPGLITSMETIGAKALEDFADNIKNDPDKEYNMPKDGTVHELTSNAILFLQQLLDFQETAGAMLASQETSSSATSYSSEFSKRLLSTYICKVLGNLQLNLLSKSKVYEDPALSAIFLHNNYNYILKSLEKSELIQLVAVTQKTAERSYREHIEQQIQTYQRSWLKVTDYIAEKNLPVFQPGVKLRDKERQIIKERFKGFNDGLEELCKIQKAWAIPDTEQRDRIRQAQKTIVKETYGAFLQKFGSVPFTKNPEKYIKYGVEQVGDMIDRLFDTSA
# UniProt O00471, sequence (O00471 whole entry, looked up): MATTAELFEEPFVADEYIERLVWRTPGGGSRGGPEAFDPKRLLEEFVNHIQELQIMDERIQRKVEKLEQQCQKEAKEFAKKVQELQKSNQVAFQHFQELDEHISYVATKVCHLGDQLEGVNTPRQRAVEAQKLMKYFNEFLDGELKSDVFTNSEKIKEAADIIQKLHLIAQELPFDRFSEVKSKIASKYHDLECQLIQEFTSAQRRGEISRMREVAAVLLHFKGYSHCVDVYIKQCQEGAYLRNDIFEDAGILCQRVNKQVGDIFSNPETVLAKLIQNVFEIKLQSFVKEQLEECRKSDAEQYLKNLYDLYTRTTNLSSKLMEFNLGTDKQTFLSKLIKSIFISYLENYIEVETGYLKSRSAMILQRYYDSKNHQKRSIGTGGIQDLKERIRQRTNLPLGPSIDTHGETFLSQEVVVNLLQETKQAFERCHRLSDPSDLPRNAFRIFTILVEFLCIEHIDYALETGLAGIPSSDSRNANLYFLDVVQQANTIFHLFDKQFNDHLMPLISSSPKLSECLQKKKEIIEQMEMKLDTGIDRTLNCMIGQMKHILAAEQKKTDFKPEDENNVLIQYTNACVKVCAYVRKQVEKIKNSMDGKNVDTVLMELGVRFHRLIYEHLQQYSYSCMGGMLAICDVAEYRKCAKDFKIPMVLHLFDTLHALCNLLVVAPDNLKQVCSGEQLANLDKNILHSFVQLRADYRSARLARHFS
Target,log2 fold change [1],log2 fold change [2],log2 fold change [3],log2 fold change [4],log2 fold change [5],log2 fold change [6],log2 fold change [7],log2 fold change [8],log2 fold change [9],log2 fold change [10]
"EED, A0A5F9ZI63",0.008,0.115,-0.01,0.08,-0.097,0.032,0.006,0.018,0.091,-0.163
DDX4 (UniProt Q9NQI0),-0.474,0.186,0.004,0.42,0.172,0.368,0.048,-0.715,-0.399,0.17
EDEM2 (UniProt Q9BV94),-0.149,-0.03,0.022,-0.154,-0.441 (active),0.028,0.033,0.205,-0.064,0.09
ELOVL1 (UniProt Q9BW60),-0.103,-0.139,-0.051,-0.051,0.032,-0.084,-0.087,0.032,-0.078,-0.046
DTYMK (UniProt P23919),-0.043,-0.09,-0.023,-0.065,-0.014,0.047,-0.108,0.152,-0.026,-0.054
EXOC7 (UniProt Q9UPT5),0.023,0.032,0.01,-0.076,-0.024,0.149,-0.054,-0.053,-0.031,-0.057
CYP51A1 (UniProt Q16850),-0.035,0.217,-0.11,0.099,-0.025,-0.005,0.009,-0.105,0.401 (active),-0.216
DHPS (UniProt P49366),0.268 (active),-0.024,-0.001,0.03,-0.033,-0.047,-0.018,0.063,0.05,0.024
DDX46 (UniProt Q7L014),0.109,-0.003,0.046,0.029,0.434,0.001,0.041,-0.005,0.026,0.117
EGLN1 (UniProt Q9GZT9),-0.361 (active),-0.07,-0.022,-0.004,0.018,0.018,0.022,-0.074,0.01,0.009
DPP8 (UniProt Q6V1X1),-0.089,0.048,0.028,-0.112,-0.01,0.041,0.042,0.037,-0.077,0.022
DHCR24 (UniProt Q15392),0.061,-0.074,0.013,-0.087,-0.123,0.047,1.05 (active),-0.038,0.711,0.055
EEF1G isoform 2 (UniProt P26641),-0.017,0.012,0.027,-0.014,-0.046,-0.016,0.018,-0.083,0.041,-0.06
EEF1B2 (UniProt P24534),0.033,0.031,0.035,0.007,0.023,0.03,0.024,-0.061,-0.029,0.014
DCAF6 isoform 3 (UniProt Q58WW2),-0.007,-0.017,-0.045,-0.026,-0.081,-0.023,-0.01,0.059,0.016,0.001
CUX1 isoform 3 (UniProt P39880),0.068,0.001,-0.002,0.012,-0.047,-0.024,0.009,0.008,0.013,0.054

Target,log2 fold change [1],log2 fold change [2],log2 fold change [3],log2 fold change [4],log2 fold change [5],log2 fold change [6],log2 fold change [7],log2 fold change [8],log2 fold change [9],log2 fold change [10]
EXTL2 (UniProt Q9UBQ6),0.051,-0.023,-0.147,-0.121,-0.144,-0.094,0.075,0.123,0.05,-0.111
EEA1 (UniProt Q15075),0.041,-0.012,-0.028,0.017,-0.031,0.002,0.007,0.036,0.021,0
DUS2 (UniProt Q9NX74),-0.02,-0.014,-0.041,-0.004,-0.075,0.059,0.04,-0.11,0.043,-0.128
DNAJC19 (UniProt Q96DA6),0.096,-0.155,0.016,-0.004,-0.022,-0.205 (active),0.006,0.045,-0.012,0.025
FAM118B (UniProt Q9BPY3),0.028,-0.196,0.011,-0.034,-0.049,0.017,0.031,0.129,0.018,0.099
EIF3J (UniProt O75822),-0.067,-0.086,0.007,-0.042,-0.018,0.079,-0.004,-0.057,-0.057,-0.04
DAG1 (UniProt Q14118),0.005,0.054,-0.045,-0.047,-0.075,0.105,0.032,0.082,-0.015,0.115
DTNBP1 (UniProt Q96EV8),-0.033,-0.115,-0.009,-0.068,-0.003,0.004,0.018,0.044,-0.041,0.073
EXOC5 (UniProt O00471),-0.005,-0.051,0.089,-0.079,-0.01,0.123,-0.024,-0.015,-0.028,-0.055
EHBP1L1 (UniProt Q8N3D4),0.054,0.147,0.065,-0.021,-0.098,0.119,-0.009,-0.026,0.03,0.217
DTWD1 (UniProt Q8N5C7),-0.227,-0.081,0.031,-0.115,-0.057,0.078,0.069,0.031,0.044,0.124
CUTA isoform 2 (UniProt O60888),0.248,0.108,-0.159,0.002,-0.055,-0.225,0.037,0.012,0.023,-0.358
DNM2 (UniProt P50570),-0.022,-0.107,0.016,-0.078,-0.073,0.099,0.002,0.023,-0.026,0.021
CYFIP1 (UniProt Q7L576),0.053,-0.027,0.039,-0.028,0.061,-0.004,0.008,0.013,0.023,0.097
DYNC1I2 isoform 2 (UniProt Q13409),0.093,0.203,-0.085,0.201,0.066,0.06,–,0.051,-0.002,–
EVC2 (UniProt Q86UK5),-0.073,-0.142,-0.039,0.053,-0.066,-0.146,0.09,0.016,-0.224,-0.194

# Source: the supplement of paper PMC10849652
